Assay outcomes (PubChem BioAssay)
ELG1 genotoxic: inducers of genotoxicity in HEK293T ELG1-luciferase cells; Potency, µM (top dose mostly 46 µM), for inactives: top-dose activity change, positive = activation, usual class: activators; HEK293T ELG1-luciferase reporter, luminescence, 16 h; hit rate 1.3% among 330,000; AID 504466; also: % of control where 0% means no effect; nearly all actives have a fitted effect of over 60% in size
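HEK293T cells expressing luciferase-tagged ELG1 were treated with compound or DMSO for 16 hr at 37°C. Luciferase activity was then read after 30 min with ONE-Glo at room temperature; rising signal flags genetic stress.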
FLuc modulator: inhibits or activates purified firefly luciferase, miR-21 counter-screen; P08659; purified FLuc, Km substrates, luminescence inhibition; Potency, µM (top dose mostly 57.5 µM), for the others: at the top dose activity change, negative = inhibition, actives largely listed as inhibitors; hit rate 6.9% among 360,000; AID 588342;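 also: plate controls were vehicle for no effect and reference inhibitor for full effect; nearly all actives have a fitted effect of over 55% in size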
Target sequence (P08659 whole entry, looked up): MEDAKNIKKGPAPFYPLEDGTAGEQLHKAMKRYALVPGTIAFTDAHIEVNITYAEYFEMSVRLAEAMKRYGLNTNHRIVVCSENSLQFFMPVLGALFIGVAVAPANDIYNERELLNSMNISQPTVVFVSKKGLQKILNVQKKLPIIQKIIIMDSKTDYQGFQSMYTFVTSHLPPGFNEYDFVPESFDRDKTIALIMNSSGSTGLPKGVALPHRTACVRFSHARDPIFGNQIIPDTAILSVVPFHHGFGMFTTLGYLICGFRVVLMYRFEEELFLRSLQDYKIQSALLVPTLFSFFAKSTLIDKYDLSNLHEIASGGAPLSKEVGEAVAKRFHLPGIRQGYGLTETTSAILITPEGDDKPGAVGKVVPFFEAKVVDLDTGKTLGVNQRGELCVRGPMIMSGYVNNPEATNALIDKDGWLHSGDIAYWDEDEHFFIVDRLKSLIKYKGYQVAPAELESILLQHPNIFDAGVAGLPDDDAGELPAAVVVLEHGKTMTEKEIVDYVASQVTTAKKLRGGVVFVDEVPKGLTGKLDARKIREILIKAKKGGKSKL
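Biochemical qHTS of compounds, final roughly 60 µM downward over six points, against 10 nM purified firefly luciferase using Km concentrations of substrates (10 uM D-luciferin, 10 uM ATP) in Tris acetate pH 7.5 buffer; luminescence output.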
NPC1 promoter act: activators of NPC1 promoter; Huh7 NPC1 promoter luciferase reporter, 24 h; Potency, µM (top dose mostly 9.22 µM), for inactives: at the top dose activation, most hits filed as activators; hit rate 2.4% among 320,000; also: % of control where 0% means no effect; nearly all actives have a fitted effect of over 60% in size
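Stable NPC1-promoter luciferase Huh7 line; cpd (DMSO) 24 h, 37 °C, 5% CO2; Amplite luciferase reagent 10 min RT; luminescence readout. qHTS format.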
Rab9 prom act: Rab9 promoter activation; Huh7 Rab9 promoter-luciferase reporter, luminescence, 24 h; Potency, µM (highest dose often 9.22 µM), inactives show at the top dose activation, negative = inhibition, most hits filed as activators; hit rate 2.8% among 320,000; also: % of control where 0% means no effect; nearly all actives have a fitted effect of over 60% in size
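Rab9 promoter-driven luciferase in stably transfected Huh7 cells; 1500 cells/well rested 2 h, exposed to compound in DMSO for 24 h at 37 °C, 5% CO2. Luminescence read 10 min after adding luciferase reagent at ambient temperature.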
SMN2 splice enh: increases expression of the SMN2 splice variant; HEK293 SMN2-luciferase splicing reporter, luminescence, 30-36 h; Potency, µM (highest dose often 46.1 µM), for the others: at the top dose activity change, positive = activation, hits mostly activators; hit rate 2.8% among 210,000; AID 1458; also: % of control where 0% means no effect; nearly all actives have a fitted effect of over 55% in size
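HEK293 cells carry an SMN2 […]–luciferase reporter in which exon 7 inclusion puts luciferase in frame. Cells were plated 10-12 h before compound addition, then incubated 30-36 h at 37C. ONE-Glo luminescence was read; sodium butyrate at 4.5 mM final served as control.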
KinaseGlo FLuc: Kinase-Glo luciferase inhibition (counter-screen); AID 1379; Potency, µM (top dose mostly 38.3 µM), for inactives: top-dose activity change, negative = inhibition, most hits filed as inhibitors; hit rate 0.28% among 200,000; Kinase-Glo luciferase, ATP luminescence, 8 min; Q27757; also: % is scaled to controls: 0 for no effect and ±100 for the full control effect; nearly all actives have a fitted effect of over 60% in size
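Compounds were added to a substrate mix at pH 7.2 (50 mM imidazole, 10 uM ATP, within the enzyme's linear range), followed by Kinase-Glo detection reagent; luminescence was measured after 8 minutes at ambient temperature.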
Numbers without * were called inactive; ? = inconclusive; nt = no result given; [ ] = another dose, or the depositor's remark. Shown are actives, neighbours in structure and some others; about 7.3% of the full set was active somewhere. Calls follow the shape of the dose curve; as a rule, active = well fitted curve in the direction sought with a large enough effect; inconclusive = small, poorly fitted or top-dose-only effect, or another doubt; inactive = no such curve, though single readings can be large; an effect the other way counts as inactive or inconclusive. Potency is read from the fitted curve at half-maximal effect.

SMILES | ELG1 genotoxic | FLuc modulator | NPC1 promoter act | Rab9 prom act | SMN2 splice enh | KinaseGlo FLuc
COc1ccc(-c2cc(=Nc3ccccc3)c3cc(C)ccc3o2)cc1 | ? | 26.9µM* | 5.9% | 20.8% | ? | -3.1%
O=C(O)c1ccc(-n2c(O)c(/C=C3\C=Nc4ccccc43)c(=O)[nH]c2=O)cc1 | 0.4% | 19µM* | 2.1% | -4.5% | nt | nt
COc1cc2c3cc1Oc1c(O)c(OC)cc4c1[C@@H](Cc1ccc(cc1)Oc1cc(ccc1O)C[C@H]3N(C)CC2)N(C)CC4 | nt | nt | nt | nt | -20.6%[9.22 µM] | -5.6%[7.66 µM]
CN1C(=O)c2ccccc2Sc2ccc(C(=O)N3CCC4(CC3)OCCO4)cc21 | 5.9% | 1.5% | 0.3% | -0.6% | -18.7% | -4.8%
COc1ccc(CN2C(=O)NC(=O)/C(=C\c3cc(OC)c(OC)c(OC)c3)C2=O)cc1 | 5.1% | 19µM* | 0.8% | 0.3% | -41.6% | 3.2%
CCN1CCN(Cc2ccc(OC(F)(F)F)cc2)CC1 | 4.2% | 7.1% | -1.3% | -7.1% | -8.4% | -0.8%
Cc1ccnc(-n2c(C)cc(C=C3C(=O)N(C)C(=S)N(C)C3=O)c2C)c1 | 8.1% | 19µM* | 0.7% | -2.1% | -2.9% | 0.0%
CC1=NN(c2ccc(S(=O)(=O)O)cc2C)C(=[OH+])[C@H]1N=Nc1cc(S(=O)(=O)O)ccc1C(=O)O.O.[Cr] | nt | nt | nt | nt | -10.3%[9.22 µM] | -6.4%[7.66 µM]
CCC1CN2CCc3cc(OC)c(OC)cc3C2CC1CC1NCCc2cc(OC)c(OC)cc21 (centres undefined) | nt | nt | nt | nt | -86.4% | -0.2%
C[C@H]1C2C=C[C@H]1[C@@H](C(=O)O)[C@@H]2c1c2ccc(=O)c(O)c-2oc2c(O)c(O)ccc12 | nt | nt | nt | nt | -3.0%[9.22 µM] | -8.0%[7.66 µM]
